15 compounds from PubChem BioAssay (EPA / NIEHS) can be followed below.

Assay [1] is described as follows: CCTE_Simmons_MITO_inhib_resp_rate: CCTE's HepG2 Seahorse XF Respirometric Screening Assay at Inhibited Respiratory State [full ETC block], Simmons Lab (AID 2284006). The conditions noted are these: actives raise or lower the signal. An outline of the steps: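 OCR read-out in the inhibited phase following rotenone/antimycin A, after compound and FCCP injections, in HepG2 cells. Seven concentrations (125 nM to 100 uM final), three biological replicates, 6-min cycles over 72 min; DMSO baseline.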

Assay [2] is described as follows: CCTE_Shafer_MEA_acute_spike_number: CCTE's Neural Acute Assay for Total Number of Spikes, Shafer Lab (AID 2284008).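 For AC50: curve fitted for decrease in spike count so AC50 reflects inhibitors.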 In short, it runs like this:
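Cortical neurons from rat, matured to DIV 13 or 15 on microelectrode arrays, are recorded at 37 C before and during 40-min exposure to 0.03-40 uM compound. Wells need >/= 10 active electrodes.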

A short description of assay [3]: CCTE_Shafer_MEA_acute_firing_rate_mean: CCTE's Neural Acute Assay for Mean Firing Rate, Shafer Lab (AID 2284009).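 Note: analyzed for loss of signal so actives lower firing rate relative to DMSO.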 In short, it runs like this: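 Rat cortical neuron cultures matured to DIV 13 or 15, equilibrated 20 min at 37 C, then recorded 40 min for baseline. Compound (0.03-40 uM) added and a further 40 min recorded; percent change in mean firing rate calculated per well.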

A short description of assay [4]: CCTE_Harrill_HTTr_Viability_MCF7: CCTE's 6-hour Cell Viability Assessment for the High-Throughput Transcriptomics (HTTr) Platform, in MCF-7 cells cultured in DMEM + 10% fetal bovine serum, Harrill Lab (AID 2284010). In short, it runs like this: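 PI exclusion, high-content imaging; 8-pt dilution series, 6 h exposure; bidirectional fit vs DMSO (neg. ctrl/baseline); gain of signal = loss of membrane integrity.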

Assay [5] can be described thus: CCTE_Harrill_HTTr_Apoptosis_MCF7: CCTE's 6-hour Apoptosis Assessment for the High-Throughput Transcriptomics (HTTr) Platform, in MCF-7 cells cultured in DMEM + 10% fetal bovine serum, Harrill Lab (AID 2284011). In short, it runs like this:
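Cells are dosed with test chemicals at eight concentrations and imaged 6 hours later for caspase-3/7 activity using a green fluorogenic detection reagent. Activity is fitted in both directions against DMSO controls.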

A short description of assay [6]: CCTE_Harrill_HTTr_CellCount_MCF7: CCTE's Cell Proliferation Assessment for the High-Throughput Transcriptomics (HTTr) Platform, Harrill Lab (AID 2284012; active = hit-call score of the fitted dose curve at least 0.9, where 1 is the maximum;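 note: count of Hoechst-stained nuclei per well by high-content imaging in MCF-7 cells; cells exposed to compound for six hours; intended direction is loss of nuclei count meaning fewer cells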). An outline of the steps:
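Readout: Hoechst nuclear count by high-content imaging. MCF-7, 8-point dilution series, 6 h exposure. Bidirectional fit vs DMSO baseline.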

A short description of assay [7]: CCTE_Shafer_MEA_acute_burst_number: CCTE's Neural Acute Assay for Single-Electrode Bursts, Shafer Lab (AID 2284013). In short, it runs like this: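 Percent change in single-electrode burst number per well, from 40-min recordings taken before and after adding compound (0.03-40 uM) to primary rat cortical neurons on MEA plates at DIV 13 or 15, 37 C.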
The nature of assay [8]: CCTE_Shafer_MEA_acute_burst_duration_mean: CCTE's Neural Acute Assay for Mean Burst Duration, Shafer Lab (AID 2284014).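 Note: hits are decreases in mean burst duration relative to DMSO controls.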 An outline of the steps: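 Rat cortical cultures, DIV 13/15; 40 min baseline, then 40 min with compound (0.03-40 uM), 37 C. Spikes: 300-5000 Hz band-pass, 8x rms threshold. Read-out: % change in mean single-electrode burst duration, DMSO-referenced, loss direction.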

Assay [9] is described as follows: CCTE_Shafer_MEA_acute_per_burst_spike_number_mean: CCTE's Neural Acute Assay for Average Number of Spikes Per Burst, Shafer Lab (AID 2284015).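 Note: hits are decreases in mean spikes per burst versus baseline.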 In short, it runs like this: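 Percent change in mean spikes per single-electrode burst is compared between a 40 min baseline and a 40 min recording with compound (0.03-40 uM). Cultures were rat cortical neurons on MEA plates at DIV 13 or 15, recorded at 37 C, with DMSO as the negative control.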

Assay [10] in a line: CCTE_Shafer_MEA_acute_interburst_interval_mean: CCTE's Neural Acute Assay for Mean Interburst Interval, Shafer Lab (AID 2284016).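 Note: percent change of mean interburst interval versus each well's own pre-dose baseline; curves fitted for decrease in interburst interval relative to DMSO.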 In short, it runs like this:
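Percent change in mean single-electrode interburst interval was calculated per well from 40 min recordings before and after compound (0.03-40 uM). Recordings were made at 37 C on rat cortical cultures at DIV 13 or 15, with spikes detected at 8x rms threshold.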

A short description of assay [11]: CCTE_Shafer_MEA_acute_burst_percentage_mean: CCTE's Neural Acute Assay for Percentage of Spikes in a Burst, Shafer Lab (AID 2284017).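 Note: curve fitted for loss of signal so potency reflects decreased burst percentage.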 An outline of the steps: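 Well-level mean burst percentage from a 40-min recording after compound (0.03-40 uM) expressed as percent change from a 40-min baseline at 37C. Cultures: primary rat cortical neurons on MEA, dosed on DIV 13 or 15; fitted downward relative to DMSO.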

Assay [12] concerns the target Nucleoli Translocation, AR (gene 367) (UniProt P10275). The experiment in a line: UPITT_HCI_U2OS_AR_TIF2_Nucleoli_Antagonist: University of Pittsburgh U2OS Androgen Receptor-Transcriptional Intermediary Factor 2 (AR-TIF2) Antagonism High Content Imaging Assay for Nucleoli Translocation (AID 2283997; active = hit-call score of the fitted dose curve at least 0.9, where 1 is the maximum). In short, it runs like this: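 Compounds are added at 20 uM final concentration in 0.2% DMSO to U2OS cells carrying AR-RFP and TIF2-GFP fusions. Nucleolar AR-RFP fluorescence is then quantified by automated imaging. Antagonism is fitted positively against DHT baseline.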

In assay [13] the target is Ratio of Nucleoli Translocation and Cytoplasm, AR (gene 367) (UniProt P10275). The assay can be described thus: UPITT_HCI_U2OS_AR_TIF2_Nucleoli_Cytoplasm_Ratio_Antagonist: University of Pittsburgh U2OS Androgen Receptor-Transcriptional Intermediary Factor 2 (AR-TIF2) Antagonism High Content Imaging Assay for Ratio of Nucleoli Translocation and Cytoplasm (AID 2283999; active = hit-call score of the fitted dose curve at least 0.9, where 1 is the maximum;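 note: antagonists lower the DHT-driven ratio of nucleolar to cytoplasmic red signal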). An outline of the steps:
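Read-out is the ratio of nucleolar to cytoplasmic AR-RFP fluorescence, imaged by high-content microscopy in U2OS cells coexpressing TIF2-GFP. Single-point 20 uM screen, triplicate confirmation, then 0.195–50 uM dose response; activity referenced to DHT baseline.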

Assay [14] has as its target Nucleoli Translocation, AR (gene 367) (UniProt P10275). The assay can be described thus: UPITT_HCI_U2OS_AR_TIF2_Nucleoli_Agonist: University of Pittsburgh U2OS Androgen Receptor-Transcriptional Intermediary Factor 2 (AR-TIF2) Agonism High Content Imaging Assay for Nucleoli Translocation (AID 2283998; active = hit-call score of the fitted dose curve at least 0.9, where 1 is the maximum). In short, it runs like this: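 Red-tagged human androgen receptor co-expressed with GFP-tagged TIF2 serves as the binding reporter. Primary testing used 20 uM final (0.2% DMSO); follow-up dose response covered 0.195 to 50 uM final (0.5% DMSO).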

The test system of a further assay is DIO1 (gene 1733). The experiment in a line: CCTE_GLTED_hDIO1: CCTE's human Deiodinase 1 (DIO1) Inhibition Assay, Great Lakes Toxicology and Ecology Division (GLTED) Lab (AID 2283987; active = hit-call score of the fitted dose curve at least 0.9, where 1 is the maximum;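 note: isolated human DIO1 enzyme in a cell-free setup rather than cells; enzyme activity read as free iodide liberated from substrate via Sandell-Kolthoff colorimetry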). An outline of the steps:
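Cell-free hDIO1 assay, triplicate plates. Absorbance of the Sandell-Kolthoff reaction reports enzyme-liberated iodide; iodinated chemicals or nitrite, iron and thiocyanate may interfere.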

The structures appear in SMILES notation. Inconclusive results are not listed. Activity calls are given as the source filed them. Rule for the calls, unless noted: active = hit-call score of the fitted dose curve at least 0.9, where 1 is the maximum; inactive = score below 0.9.

Nucleoli Translocation, AR (gene 367), sequence (P10275 whole entry, looked up, the tested form may be a part): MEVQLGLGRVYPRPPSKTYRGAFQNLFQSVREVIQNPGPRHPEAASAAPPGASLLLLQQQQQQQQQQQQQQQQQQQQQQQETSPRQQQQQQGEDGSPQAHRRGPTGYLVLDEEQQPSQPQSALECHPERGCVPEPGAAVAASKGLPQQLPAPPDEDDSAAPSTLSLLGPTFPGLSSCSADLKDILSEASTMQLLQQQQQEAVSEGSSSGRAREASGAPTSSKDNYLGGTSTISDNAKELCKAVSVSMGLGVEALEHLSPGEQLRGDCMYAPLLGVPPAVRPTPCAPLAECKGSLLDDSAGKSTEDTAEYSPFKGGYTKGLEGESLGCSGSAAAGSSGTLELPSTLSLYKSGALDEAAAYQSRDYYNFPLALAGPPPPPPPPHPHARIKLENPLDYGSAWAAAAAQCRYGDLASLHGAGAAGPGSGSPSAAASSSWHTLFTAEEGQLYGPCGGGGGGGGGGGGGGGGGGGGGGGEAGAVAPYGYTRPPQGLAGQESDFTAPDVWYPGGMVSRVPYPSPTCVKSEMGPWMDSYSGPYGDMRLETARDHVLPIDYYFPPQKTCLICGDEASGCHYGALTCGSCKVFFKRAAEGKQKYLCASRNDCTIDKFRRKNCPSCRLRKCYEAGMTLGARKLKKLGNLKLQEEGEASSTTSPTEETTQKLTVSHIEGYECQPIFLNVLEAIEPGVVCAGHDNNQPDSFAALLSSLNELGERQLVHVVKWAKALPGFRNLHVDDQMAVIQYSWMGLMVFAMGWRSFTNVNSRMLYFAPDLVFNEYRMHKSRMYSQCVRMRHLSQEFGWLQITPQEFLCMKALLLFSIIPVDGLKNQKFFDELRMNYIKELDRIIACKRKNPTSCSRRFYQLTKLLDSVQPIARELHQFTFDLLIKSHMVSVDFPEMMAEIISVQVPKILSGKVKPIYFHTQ
Ratio of Nucleoli Translocation and Cytoplasm, AR (gene 367), sequence (P10275 whole entry, looked up): as the sequence (P10275 whole entry, looked up, the tested form may be a part) above

As a reminder, the AC50 is the concentration giving half of the maximal activity seen. Turning to `CC(=O)N1CCN(c2ccc(OC[C@H]3CO[C@](Cn4ccnc4)(c4ccc(Cl)cc4Cl)O3)cc2)CC1`, the AC50 was 9.46 µM (active) in assay [1] and 33 µM (active) in assay [11]. Also, the compound was called inactive in assay [2], in [3], in [4], in [5], in assay [6] and in [7]. Moreover, the call in assay [8], in assay [9] and in assay [10] was inactive.
As to `CCCCCCCCCC(=O)O`, the call in [12], in assay [13], in [1], in [4], in assay [5] and in assay [6] was inactive.
In the case of `CN(C)c1ccc(C(=C2C=CC(=[N+](C)C)C=C2)c2ccc(N(C)C)cc2)cc1`, the AC50 is 0.262 µM (active) in [12]; 14.6 µM (active) in [14]; 2.66 µM (active) in assay [13]; 61.6 µM (active) in assay [1]; 416 nM (active) in assay [2]; 406 nM (active) in assay [3]. For the same compound, the values for the AC50 in [4], in assay [7] and in assay [11] were 14.4 µM (active), 348 nM (active) and 2.07 µM (active), respectively. In addition, the result in [5], in assay [6], in assay [8], in [9] and in assay [10] was inactive.
For `CCOC(=O)O[C@H](C)OC(=O)c1ccc2c(c1)cc(C(=O)NC1CCN(C(C)C)CC1)n2Cc1cc(-c2ccc(Cl)s2)on1`, the concentration at half-maximal activity (AC50) with DIO1 (gene 1733) was 97.5 µM (active); in [4] it was 76.7 µM (active); in [5], 72.2 µM (active). Besides, the compound was called inactive in assay [6].
On to `O=c1c(-c2ccc(O)cc2)coc2cc(O)cc(O)c12`, for which, in the assay on DIO1 (gene 1733), the AC50 is 2.42 µM (active). Further, the outcome in assay [12], in assay [14], in assay [13], in assay [4], in [5] and in [6] was inactive.
As for `CCCCCCCCOC(=O)c1cc(O)c(O)c(O)c1`, the AC50 with DIO1 (gene 1733) is 101 µM (active); in [2], 4460 nM (active); in assay [3], 4460 nM (active); in [7], 4910 nM (active); in [11] it was 5.8 µM (active). The compound was classed as inactive in assay [1], in [4], in assay [5], in assay [6], in assay [8] and in assay [9]. The call in [10] was inactive.
As to `Cc1cc(F)ccc1-c1cc(N2CC[C@@H](O)[C@H]2CO)ncc1N(C)C(=O)C(C)(C)c1cc(C(F)(F)F)cc(C(F)(F)F)c1`, the call in assay [12], in assay [1], in [4], in assay [5] and in [6] was inactive. The AC50 in assay [14] was 40.8 µM (active).
With `Cc1ccc(C(C)C)cc1`, the result in assay [12], in [14], in assay [13], in [4], in assay [5] and in [6] was inactive.
On to `NC(=O)c1nc(-c2cccc(-c3cc(F)ccc3OCC(F)(F)C(F)(F)F)c2)n[nH]1`, for which the outcome in assay [12], in assay [13], in assay [1], in assay [4], in assay [5] and in [6] was inactive. The call in assay [8] and in assay [10] was inactive. For the same compound, the half-maximal activity concentration (AC50) in assay [14] was 13.2 µM (active); in assay [2], 648 nM (active); in assay [3], 649 nM (active); in [7] it was 446 nM (active); in assay [9], 4.11 µM (active); in assay [11] it was 7.48 µM (active).
Regarding `CCCCCCCCCCCO`, the result in [1], in assay [4], in assay [5] and in assay [6] was inactive.
Consider `NCc1cccc(C2CCN(C(=O)c3ccc(C#Cc4ccccc4F)o3)CC2)c1`, for which the AC50 in the assay with DIO1 (gene 1733) is 88.6 µM (active); in assay [12] it was 72.7 µM (active); in [13], 27.2 µM (active); in assay [2], 9020 nM (active); in assay [3], 9020 nM (active); in assay [4], 50 µM (active). The half-maximal activity concentration (AC50) in assay [5] is 61.4 µM (active); in [7], 8950 nM (active); in [9] it was 35.3 µM (active); in assay [10] it was 4.14 µM (active); in assay [11], 30.8 µM (active). Moreover, the compound was classed as inactive in assay [14], in assay [1], in assay [6] and in [8].
On to `CC/C(=C(/CC)c1ccc(O)cc1)c1ccc(O)cc1`, for which the concentration at half-maximal activity (AC50) is 6.72 µM (active) in assay [1]; 8490 nM (active) in [2]; 8490 nM (active) in [3]; 6.76 µM (active) in assay [9]; 10.6 µM (active) in [11]. Also, the outcome in assay [4], in assay [5], in assay [7], in assay [8] and in [10] was inactive.
As to `CC(C)(C)c1csc(-c2cc3cc(OCc4ccccc4CC(=O)O)ccc3o2)n1`, the AC50 is 100 µM (active) in the assay on DIO1 (gene 1733) and 4.67 µM (active) in [1]. In addition, the outcome in assay [4] and in [5] was inactive.
Regarding `CN(C[C@@H](CC[N+]12CCC(C3CCCCC3)(CC1)CC2)c1ccc(Cl)c(Cl)c1)C(=O)c1cc(C(F)(F)F)cc(C(F)(F)F)c1`, the AC50 with DIO1 (gene 1733) is 57.6 µM (active); in assay [12] it was 50 µM (active); in [13], 29.6 µM (active); in assay [2] it was 273 nM (active); in assay [3], 273 nM (active); in assay [4], 78.6 µM (active). Besides, the AC50 was 42.5 µM (active) in assay [5]; 249 nM (active) in assay [7]; 1.19 µM (active) in assay [8]; 1.14 µM (active) in assay [9]; 8.36 µM (active) in assay [11]. Besides, the result in assay [6] and in assay [10] was inactive.
`CCN(Cc1cccnc1)C(=O)c1cccc(Cl)c1[C@]1(C)C(=O)N(Cc2ccc(OC)cc2OC)c2ccc(Cl)cc21`: the compound was called inactive in assay [12], in assay [14], in [13], in [1], in [4] and in [5].
